nsP2pro inh: CHIKV nsP2 protease inhibition, primary qHTS; AID 1964107; Q8JUX6; FRET peptide cleavage, nsP2pro, fluorescence 1 h; Potency, µM (top dose mostly 24.9 µM), for the others: at the highest dose activity change, negative = inhibition, hits mostly inhibitors; actives 1.1% (n = 31,000); further: nearly all actives have a fitted effect of over 60% in size
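FRET cleavage of 2.5 uM peptide 2 by 150 nM CHIKV protease domain at pH 8.0 (Tris, Tween 20). Compounds at 7 concentrations (up to 25 uM) preincubated 15 min. Fluorescence read after 1 h at room temperature.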
CHIKV nsP2 cell: cell-based CHIKV nsP2 protease inhibition, secondary. shares compounds with nsP2pro inh. cell-based CHIKV nsP2 protease reporter assay. Potency, µM (top dose mostly 51.1 µM), without a hit: at the top dose activity change, negative = inhibition, most hits filed as inhibitors. actives 10% (n = 450); further: nearly all actives have a fitted effect of over 70% in size
NSP2 full ctr: selectivity test for CHIKV nsP2 protease inhibitors: full-length NSP2. Potency, µM (series often up to 50.7 µM), inactives show top-dose activity change, negative = inhibition, usual class: inhibitors. Full-length CHIKV NSP2 protease enzymatic counterscreen. AID 1964101. actives 39% (n = 410). shares compounds with nsP2pro inh; further: nearly all actives have a fitted effect of over 65% in size
Furin counterscr: inhibits human furin in a CHIKV nsP2 protease selectivity counterscreen; shares compounds with nsP2pro inh; Recombinant human furin enzymatic counterscreen, fluorogenic substrate; Potency, µM (top dose mostly 50.6 µM), for inactives: at the top dose activity change, negative = inhibition, hits mostly inhibitors; actives 6% (n = 410)
NS23 peptide cs: blocks CHIKV nsP2 protease cleavage of endogenous NS2/3 peptide | shares compounds with nsP2pro inh | Purified CHIKV nsP2 protease, endogenous NS2/3 peptide cleavage | Potency, µM (titrated, usually from 51 µM), without a hit: at the top dose activity change, negative = inhibition, most hits filed as inhibitors | actives 34% (n = 410) | AID 1964103; further: nearly all actives have a fitted effect of over 55% in size
Papain counter: inhibits papain in a CHIKV nsP2 protease selectivity counterscreen; purified papain protease activity, enzymatic inhibition; shares compounds with nsP2pro inh; AID 1964104; Potency, µM (top dose mostly 51 µM), without a hit: at the top dose activity change, negative = inhibition, actives largely listed as inhibitors; actives 5% (n = 410)
Target sequence (P00784 whole entry, looked up): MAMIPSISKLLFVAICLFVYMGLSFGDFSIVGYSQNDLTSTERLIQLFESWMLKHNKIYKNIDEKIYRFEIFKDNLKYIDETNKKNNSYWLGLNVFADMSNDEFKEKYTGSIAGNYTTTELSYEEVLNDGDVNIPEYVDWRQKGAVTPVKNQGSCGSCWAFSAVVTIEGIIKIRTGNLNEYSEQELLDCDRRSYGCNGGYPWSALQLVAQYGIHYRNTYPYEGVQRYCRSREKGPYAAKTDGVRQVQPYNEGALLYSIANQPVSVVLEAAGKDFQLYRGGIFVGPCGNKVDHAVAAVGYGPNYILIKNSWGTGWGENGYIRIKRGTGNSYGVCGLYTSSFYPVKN
nsP2pro confirm: CHIKV nsP2 protease inhibition, confirmatory qHTS. shares compounds with nsP2pro inh. Potency, µM (titrated, usually from 25.5 µM), without a hit: at the highest dose activity change, negative = inhibition, most hits filed as inhibitors. CHIKV nsP2 protease enzymatic activity, qHTS. actives 43% (n = 410); further: nearly all actives have a fitted effect of over 75% in size
HCV NS3 4A cs: inhibits HCV NS3/4A protease in an nsP2pro selectivity counterscreen | shares compounds with nsP2pro inh | HCV NS3/4A protease biochemical counterscreen | Potency, µM (top dose mostly 50.9 µM), usual class: inhibitors | actives 20% (n = 410) | AID 1964106; further: nearly all actives have a fitted effect of over 55% in size
An asterisk follows results filed as active; i = inactive; ? = inconclusive; [ ] = remark or other dose. The full list was thinned out, with hits kept by preference. The call rests on the fitted dose curve. On the % scale 0 is the no-effect control and ±100 the full control effect; potency means the concentration at half of the fitted maximal effect.

SMILES	nsP2pro inh	others
CC1C2=CC(=O)OC2(O)CC2C1C(OC(=O)c1ccccc1)C(OC(=O)c1ccccc1)C1(O)C2(C)CCC(O)C1(C)C(=O)O (stereo not given)	2.3µM*	CHIKV nsP2 cell=-3%[17.6 µM];NSP2 full ctr=-3%[17.3 µM];Furin counterscr=11%[17.3 µM];NS23 peptide cs=3%[17.2 µM];Papain counter=-5%[17.2 µM];nsP2pro confirm=-11%[8.62 µM];HCV NS3 4A cs=i
Cc1cc(C)cc(NC(=O)CSc2nc3sc4c(c3c(=O)[nH]2)CCCC4)c1	-21%
CC(C)c1noc([C@@H]2C[C@@H](O)CN2Cc2cc3ccccc3o2)n1	-3%[39.2 µM]
CC(C)/C=C1\NC(=O)C(C(C)C)n2c1nc1c(c2=O)C=CC=CO1 (stereo not given)	-22%
[Hg+][c]1ccccc1	0.56µM*	CHIKV nsP2 cell=?;NSP2 full ctr=1µM*;Furin counterscr=1µM*;NS23 peptide cs=3.7µM*;Papain counter=-3%;nsP2pro confirm=0.28µM*;HCV NS3 4A cs=0.23µM*
CCN1Cc2ccccc2N(CC(O)Cc2ccccc2)CCC1=O (stereo not given)	-17%
CS(=O)(=O)c1ncc(N(Cc2ccccc2)Cc2ccco2)c(C(=O)Nc2cccc(C(F)(F)F)c2)n1	-5%
CN1CC(O)c2cc(N=NC(=N)N)c(O)cc21 (stereo not given)	-6%
COc1c(C(C)C)c(O)c(O)c2c1C(OC)[C@H]1OC(=O)[C@@]23CCCC(C)(C)[C@H]13 (stereo not given in full)	-5%
CC(C)CC(=O)N1CC(=O)Nc2ccc(F)cc2C1c1ccccc1 (stereo not given)	-28%
O=C(O)C(=O)O	-7%
O=C(NC1CCN(c2cc(-c3cccs3)[nH]n2)C1)c1cccnc1 (stereo not given)	-12%
Fc1ccc2c(CCNCc3cccc(OCC(F)(F)C(F)F)c3)c[nH]c2c1	13%
CCC(C)/C=C(C)/C=C/C1=CC2=CC(=O)C(C)(O)C(OC(C)=O)C2CO1 (stereo not given)	-2%
C[N+]1([O-])[C@H]2CC(OC(=O)C(CO)c3ccccc3)C[C@H]1[C@H]1O[C@H]12 (stereo not given in full)	27%
COC(=O)c1ccc(Cn2nnc3sc4c(c3c2=O)CCCC4)cc1	-22%
CCCc1nnc(-c2cnn(C)c2N)n1CCCn1ccnc1	0%
CC(=O)N[C@@H]1[C@@H](O)[C@H](O)[C@@H](CO)O[C@H]1O	-10%
C/C=C(\C)C(=O)O[C@H]1CC2C(=C1C)[C@H]1OC(=O)[C@](C)(O)[C@]1(O)[C@H](OC(=O)CCC)C[C@@]2(C)OC(C)=O (stereo not given in full)	-2%[10 µM]
Cn1cc(C(=O)Cc2ccccc2)cc1/C=C/C(=O)NO	16%
C#C[C@]1(O)CC[C@H]2[C@@H]3CCC4=CC(=O)CCC4[C@H]3CC[C@@]21CC (stereo not given in full)	-2%
O=C(Nc1cncc(NC(=O)c2cccs2)c1)c1cccs1	34%
Cc1ccc(CNCc2cccn2-c2nnc(N3CCCC3)s2)cc1	-7%
CC(=O)O[C@@H]1C(O)C[C@@]2(C)C(CC[C@@H](C)C23Cc2c(O)cc4c(c2O3)CNC4=O)C1(C)C (stereo not given in full)	-4%[10 µM]
O=C(c1ccccc1OCC1CCCN(Cc2nccs2)C1)N1CCCC1 (stereo not given)	-9%
SMILES	nsP2pro inh	others
CCCCCCCCCCCCCCCCCCCC(=O)O	?	CHIKV nsP2 cell=-23%;NSP2 full ctr=4.1µM*;Furin counterscr=-5%;NS23 peptide cs=-19%;Papain counter=21µM*;nsP2pro confirm=2.8µM*;HCV NS3 4A cs=i
O=C1CO[C@H]2CN(c3ncccn3)C[C@H]2N1CC1CCCCC1	2.2µM*	CHIKV nsP2 cell=-5%;NSP2 full ctr=-2%;Furin counterscr=?;NS23 peptide cs=24µM*;Papain counter=-1%;nsP2pro confirm=3.7µM*;HCV NS3 4A cs=9.4µM*
Cc1ccc(-c2ccc3ncc4c(c3n2)n(C2CCN(C(=O)[C@H](C)O)CC2)c(=O)n4C)cn1	-4%
CCCN(CC1CC1)C(=O)[C@@H]1COCC(=O)N1Cc1ccccc1	1%
O=S(=O)(Nc1ccc2ccccc2c1)c1ccc(NCc2cccc(Cl)c2O)cc1	4%
O=C(Nc1ccc2c(c1)N(C1CCCC1)C(=O)c1ccccc1S2)c1ccccc1F	-16%
COCCCn1c(=O)c(C(=O)NC2CC2)nc2cccnc21	-5%[39.2 µM]
O=C1CCCC2=C1C(c1[nH]ncc1Cl)N=C(Nc1nc3c(Br)cccc3o1)N2 (stereo not given)	i
CC(C)NC[C@H](O)COc1ccc(CCOCC2CC2)cc1	-3%
Fc1cc(Nc2nc(-c3ccncc3)nc3ccccc23)ccc1-c1cccc(OC(F)(F)F)c1	3%
CC(C)NC(=O)OC[C@H]1C[C@@H]2CCN1C[C@@H]2c1cc(C2CCCC2)nc(-c2ccncc2)n1	5µM*	CHIKV nsP2 cell=-56%;NSP2 full ctr=6.5µM*;Furin counterscr=?;NS23 peptide cs=18µM*;Papain counter=-4%;nsP2pro confirm=8µM*;HCV NS3 4A cs=10µM*
C[C@@H](Oc1ccc2[nH]nc(/C=C/c3cnn(CCO)c3)c2c1)c1c(Cl)cncc1Cl	62%
Cc1cc(=O)[nH]c2nnc(SCc3ccc(Cl)cc3Cl)n12	-15%
CC(C)=CCc1cc(C(O)C2NC(=O)CNC(=O)C(Cc3c[nH]c4ccccc34)NC(=O)C3CCCN3C(=O)CNC(=O)C(C(C)C)NC(=O)CNC2=O)ccc1O (stereo not given)	-4%[5.1 µM]
Oc1cccc(O)c1O	8.8µM*	CHIKV nsP2 cell=-19%;NSP2 full ctr=15µM*;Furin counterscr=-15%;NS23 peptide cs=8.2µM*;Papain counter=-12%;nsP2pro confirm=1.8µM*;HCV NS3 4A cs=3.3µM*
Fc1cc(Nc2nc(-c3ccncc3)nc3ccccc23)ccc1-c1cn[nH]c1	i
O=C1Nc2ccccc2CC12CCN(Cc1cccnc1)C2 (stereo not given)	-7%[39.2 µM]
Cc1sc2c(c1C)C(c1ccc(Cl)cc1)=N[C@H](CC(=O)NCCCCNC(=O)COc1cccc3c1C(=O)N([C@H]1CCC(=O)NC1=O)C3=O)c1nnc(C)n1-2	29%
